# From PubChem BioAssay
# Shiga toxin inh: inhibitors of Shiga toxin in Vero cells; Vero cells, Shiga toxin protein synthesis inhibition reporter; inhibition, % at 38.7 µM; 290,000 compounds, 9.2% hits; in the data active = inhibition mostly above about 28%, no sharp cut-off; inactive = mostly below about 43%; also: 0% is about no effect
# HCV inh: HCV inhibition; Huh7.5.1 HCVcc-Cre infection, luciferase reporter, 44 h; Potency, µM (top dose mostly 41.8 µM), for the others: at the top dose activity change, negative = inhibition, most hits filed as inhibitors; 340,000 compounds, 3.4% hits; also: potency is read from the fitted curve at half-maximal effect; % is scaled to controls: 0 for no effect and ±100 for the full control effect
#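 A cell-based infection assay in which seeded cells (1,000 per well) receive test compound after 4 h, are inoculated with HCVcc-Cre at approximately 0.5 moi, and are incubated 44 h before luminescence detection.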
# Pf growth 96h: P. falciparum growth inhibition at 96 hours | P. falciparum luciferase reporter growth, 96 h | Potency, µM (doses to about 28.7 µM), for inactives: top-dose activity change, negative = inhibition, usual class: inhibitors | 320,000 compounds, 6.9% hits | AID 504834; also: potency is read from the fitted curve at half-maximal effect; % is scaled to controls: 0 for no effect and ±100 for the full control effect
#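 P. falciparum expressing integrated firefly luciferase grown in erythrocytes (2% hematocrit, 0.05% parasitemia final) with compounds for 96 hours at 37 C, 5% CO2. Growth inhibition read as loss of luminescence after adding luciferase detection reagent.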
# CHX counter: affects cycloheximide protein synthesis inhibition readout, counter-screen; cell reporter, cycloheximide protein synthesis inhibition counterscreen; max response, %; 300,000 compounds, 12% hits; in the data active = max response mostly above about 13%, no sharp cut-off; inactive = mostly below about 14%; also: read at 38.3 µM for the half of the compounds with a filed dose; 0% is about no effect
# Pf growth 48h: inhibits P. falciparum growth in the first generation, 48 h; P. falciparum luciferase growth in erythrocytes, 48 h; 310,000 compounds, 5.9% hits; Potency, µM (series often up to 28.7 µM), for the others: at the highest dose activity change, negative = inhibition, usual class: inhibitors; also: potency is read from the fitted curve at half-maximal effect; % is scaled to controls: 0 for no effect and ±100 for the full control effect
#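 Read-out is firefly luciferase luminescence from an integrated reporter in P. falciparum, so falling signal marks reduced parasite growth. Infected erythrocytes were at 2% hematocrit and 0.1% parasitemia (final) in Albumax-supplemented RPMI 1640.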
# HCMV antiviral: blocks human cytomegalovirus replication | HFF cells, HCMV-luciferase reporter, 72 h; active compounds read low | activity change, negative = inhibition, % at 57.5 µM | 410,000 compounds, 4.5% hits | AID 1259415; in the data active = activity change below about -60%; inconclusive = no clear call, values can overlap the other calls; inactive = above about -39%; also: % is scaled to controls: 0 for no effect and ±100 for the full control effect
#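 Screen run at 2 compound doses on HFFs infected with reporter HCMV, MOI 1 PFU/cell. Luciferase activity from cell lysates at 72 h post infection gave inhibition relative to buffer-only and Salinomycin wells.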
# * marks the source's active call; other numbers are inactive results; i = inactive; ? = inconclusive; nt = not tested or not shown; [ ] = dose if it differs, or a comment. Most compounds without a hit are left out; they make up all but 21% or so of the library. Unless noted, calls follow the shape of the dose curve; as a rule, active = well fitted inhibition curve with a large enough effect; inconclusive = small, poorly fitted or top-dose-only effect, or another doubt; inactive = no such curve, though single readings can be large or run the other way.
SMILES,Shiga toxin inh,HCV inh,Pf growth 96h,CHX counter,Pf growth 48h,HCMV antiviral
O=C(NCCN1CCOCC1)c1ccccc1OCc1ccccc1,nt,10%,nt,nt,nt,-6
COC(=O)Nc1ccc(OCC(=O)N2CCOCC2)cc1,9,-4%,-11%,-1,-11%,-25
Cc1ccc(C)c2sc(NC(=O)c3ccc(N4CCCCC4)c([N+](=O)[O-])c3)nc12,35,?,?,-2,2.6µM*,-13
CCCCn1c(SCC(=O)NC2CC2)nnc1-c1ccncc1,-2,11%,-17%,-4,40%,-3
CCOC(=O)C1(CCOC)CCN(Cc2ccc(C3CCCCO3)s2)CC1 (centres undefined),-1,-4%,?,-2,-1%,7
Cc1c(C#N)c2ccccc2n1C,-45,-15%,-9%,-2,12%,12
C=C(C)COc1ccc2c(C)c(CC(=O)N3C[C@H]4C[C@@H](C3)c3cccc(=O)n3C4)c(=O)oc2c1,-2,-9%,?,1,?,-6
COc1cccc(OC)c1C(=O)Nc1ccc(C(=O)NCc2ccccc2)cc1,-2,nt,?,-4,-12%,10
CC1C(=O)C(C)C(c2ccc(Br)cc2)NC1c1ccc(Br)cc1 (centres undefined),-5,-14%,3.7µM*,-9,?,?
CC(C)OCc1ccc(C(=O)N2CCN(CC(=O)N3CCCC3)CC2)cc1,nt,5%,nt,nt,nt,-11
CCOc1ccc(C(=O)C(CN2CCOCC2)c2ccccc2)cc1 (centres undefined),15,?,?,-3,?,-99*
Cc1nn(-c2ccccc2)c(C)c1/C=N/NC(=O)c1cc(-c2cccs2)[nH]n1,-9,?,-73%,5,?,-89*
O=C(Nc1cc(Cl)ccc1N1CCOCC1)c1ccc(Br)o1,65*,5%,-2%,69*,184%,nt
O=C(Nc1ccc(S(=O)(=O)N2CCCC2)cc1)C1CCCN1C(=O)c1cccs1 (centres undefined),-7,4%,-6%,8,-17%,-101*
COc1cccc(/C=C/C(=O)OCC(=O)NCC2CCCCC2)c1OC,nt,2%,19%,nt,-2%,7
CCOC(=O)N1CCN(S(=O)(=O)c2ccc(C)c([N+](=O)[O-])c2)CC1,-9,-12%,i,-2,7%,-62*
CC(=O)NCCNc1nc2cc(-c3ccc(C)cc3)sc2c(=O)n1C,nt,nt,nt,nt,nt,-31
Cc1ccccc1-n1nnnc1SCc1csc(-c2ccccc2)n1,-7,?,9.3µM*,-3,nt,54
Cc1ccc(NC(=O)Nc2ccc([N+](=O)[O-])cc2)nc1,22,-1%,76%,7,12%,-70*
CN(C(=O)COC(=O)c1cccs1)c1ccccc1,nt,nt,nt,nt,nt,-14
Cc1ccc(NC(=S)NCCc2c[nH]c3ccccc23)cc1,18,?,17%,15*,36%,1
O=C(Nc1cccc(S(=O)(=O)NC2=NCCC2)c1)c1cc(Cl)ccc1[N+](=O)[O-],nt,?,19%,nt,?,nt
Cc1cccc(CC(C)NC(=O)c2cc(COc3ccc(F)cc3F)on2)n1 (centres undefined),45*,-25%,-16%,49*,18%,-19
CCOC1=C2CN(S(=O)(=O)c3ccc(C)cc3)CC[C@@H]2N(S(=O)(=O)c2ccc(C)cc2)[C@H](c2ccccc2)C1,nt,nt,nt,nt,nt,7
CCC(C)NC(=O)c1cn(CC)c2cc(N3CCN(C(=O)c4ccco4)CC3)c(F)cc2c1=O (centres undefined),17,14µM*,4.1µM*,8,5.9µM*,-23
SMILES,Shiga toxin inh,HCV inh,Pf growth 96h,CHX counter,Pf growth 48h,HCMV antiviral
CN1C(=O)C(=Cc2ccc(OCC(=O)Nc3ccccc3)cc2)C(=O)N(C)C1=O,75*,-8%,2%,50*,6%,nt
CC[C@]12c3[nH]c4cc(-c5ccco5)ccc4c3CCN1C(=O)[C@@H](CC(=O)NCCCn1ccnc1)C[C@@H]2C(=O)N1CCN(C(=O)C2CC2)CC1,nt,7%[8.37 µM],nt,nt,nt,6
CCCn1c(-c2ccc(OC)cc2)nc2ccccc21,10,-3%,?,13*,?,-9
CCOC(=O)c1c(C)[nH]c(C(=O)COC(=O)c2ccc(O)cc2)c1C,54*,?,?,22*,?,-4
CCOc1ccc(NC(=O)/C(C=Nc2ccccc2)=C(\C)O)cc1,-5,-15%,25%,-1,24%,2
COc1ccc(Nc2nc(NCc3ccco3)nc(N/N=C/c3ccccc3)n2)cc1,10,-21%,128%,12,1.9µM*,22
COc1ccc(NC(=O)c2ccccc2-c2ccc(C(F)(F)F)cc2)cc1S(=O)(=O)N1CCOCC1,-2,1%,?,-4,?,-67*
COc1ccc(Nc2c3c(nc4ccc(NC(=O)c5cc(Cl)ccc5OC)cc24)CCCC3)cc1OC,nt,nt,nt,nt,nt,-108*
CCOC(=O)C1=C(c2ccccc2)c2ccc(OC)cc2N(S(=O)(=O)C(F)(F)F)C1C(=O)OCC (centres undefined),22,2µM*,nt,1,nt,-2
COc1ccc(-c2cc(-c3cc(OC)ccc3O)[nH]n2)cc1,97*,-24%,nt,45*,nt,83
CCOCc1cc(CN2CCC(CCC(=O)NC3CC3)CC2)ccc1OC,0,17%,9.3µM*,-2,3%,-14
CC[C@]12c3[nH]c4ccc(OC)cc4c3CCN1C(=O)C(CC(=O)NCCc1ccccn1)C[C@@H]2C(=O)N1CCN(C(=O)C2CC2)CC1 (some centres undefined),nt,-14%,nt,nt,nt,30
Cc1ccc(NC(=O)CCN2CC(C)OC(C)C2)cc1 (centres undefined),nt,-3%,-9%,-4,11%,25
O=C(CN1C(=O)c2ccccc2S1(=O)=O)NCc1ccco1,-4,3%,10%,-3,11%,7
COc1ccc(/C=C/C(=O)Nc2ccc(OC)nc2)cc1,44,-27%,?,19,?,2
COc1ccc(NC(=O)CSc2nnc(-c3ccc(F)cc3)o2)cn1,nt,-17%,67%,nt,179%,30
COc1ccc(CNC(=O)C(c2ccco2)N(Cc2cccs2)C(=O)Cc2cccs2)cc1 (centres undefined),-2,?,?,2,?,?
COCCNC(=O)CSc1nc(-c2ccc(F)cc2)[nH]c1-c1ccc(Cl)cc1,nt,nt,nt,nt,nt,-21
CCOc1ccc(N2CC(NC(=O)/C=C\c3ccc4c(c3)OCO4)CC2=O)cc1 (centres undefined),nt,nt,nt,nt,nt,18
CC(C)(C)N(Cc1ccccc1)C(=O)COC(=O)c1cccc([N+](=O)[O-])c1,-6,9%,-25%,8,70%,-12
Cc1cc(C)nc(SCC(=O)N/N=C/c2cccn2-c2cccc(C(F)(F)F)c2)n1,43,-25%,13µM*,-7,9.3µM*,-27
CCNC(=O)C1CCCN(C(=O)c2cc(C)oc2C)CC1 (centres undefined),nt,nt,nt,nt,nt,15
Cc1ccc(N(C(=O)C(F)(F)F)C(C(=O)NC2CCCCC2)c2cccs2)cc1 (centres undefined),-8,15%,?,-2,?,-38
COCCOC(=O)c1[nH]c2c(c1C)C(=O)CC(c1cc(OC)c(OC)c(OC)c1)C2 (centres undefined),33,13µM*,9.3µM*,-2,5.2µM*,-4
CCn1c(SCc2ccc(F)cc2Cl)nc(=O)c2c(C(=O)OC)cc(C3CC3)nc21,nt,nt,nt,nt,nt,-3
